Experimental data as given in the emibetuzumab library of Makowski et al. (2022).
The list shows a part of the results. No count for the full screen is at hand.

B1: VH:VL chains; a variant is named by its letters at X, in order (parent)
chain 1: QVQLVQSGAEVKKPGASVKVSCKASGYTFTDYXMHWVRQAPGQGLEWMGXVNPNXXXTTYNQKFEGRVTMTTDTSTSTAYMELRSLRSDDTAVYYCARXNXLDXWGQGTTVTVSS
chain 2: DIQMTQSPSSLSASVGDRVTITCSVSSSVSSIYLHWYQQKPGKAPKLLIYSTSNLASGVPSRFSGSGSGTDFTLTISSLQPEDFATYYCQVYSGYPLTFGGGTKVEIK

Variants of: B1
Assay: yeast display scFab, FACS + sequencing
Conditions: with MET
In short: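 A yeast surface library of scFab variants carrying heavy-chain CDR mutations went through two magnetic enrichment rounds on Protein A beads coated with HGFR-Fc, then FACS. For sorting, cells were labelled for 3 h at room temperature with 1 nM HGFR-Fc and anti-Myc in PBSB containing 1% milk, and the top 50% of antigen-positive cells were gated. Input and round-3 sorted populations were deep sequenced in two replicates. A sequence was called an antigen binder if it appeared in both antigen-positive samples and a non-binder if it appeared only in the input.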

Row | Variant | antigen binding call
1 | DEEEGSAA | no binding
2 | YKARGAWS | binds
3 | YRARGAGS | binds
4 | YRARGAWS | binds
5 | YEEGTDWY | no binding
6 | DREEGDGV | no binding
7 | DEAGTAVA | no binding
8 | VKRGSSGD | binds
9 | VRAGDSLS | no binding
10 | VRRGGSGS | binds
11 | VKRRDSGD | no binding
12 | VRGRDYGD | no binding
13 | AKGTASGD | no binding
14 | ARRGGSGS | no binding
15 | VRGRSSGS | binds
16 | VRTGAVGD | no binding
17 | VRGRAAGD | binds
18 | VAGRSFGS | no binding
19 | VERGGFGS | no binding
20 | VEKEGDAD | no binding
21 | VKEKGDWV | no binding
22 | DARGGDAA | no binding
23 | VAATASWV | no binding
24 | SEARSDGS | no binding

Row | Variant | antigen binding call
25 | VTGTGDAD | no binding
26 | DRGRDAWS | no binding
27 | VRRGGSGD | binds
28 | VRERGDGS | no binding
29 | VRTEDDWS | no binding
30 | VRERGAGS | binds
31 | VRAGGSGD | binds
32 | VRGRSAWS | binds
33 | VRERGDAS | no binding
34 | SREAADWA | no binding
35 | SEARSDWA | no binding
36 | AARADSGY | no binding
37 | VAATAAGA | no binding
38 | DKTKGDWV | no binding
39 | VRAGAAGS | binds
40 | ARRGSAVS | no binding
41 | VRRGSSGD | binds
42 | VRAGDDGS | no binding
43 | VRRGSAGS | binds
44 | VRAGADGV | no binding
45 | VRRGSAGD | binds
46 | VTTKSAGD | no binding
47 | VEGTSSGD | no binding
48 | VRAGAAGV | no binding

Row | Variant | antigen binding call
49 | DKGEGAGV | no binding
50 | STAESDVA | no binding
51 | YRRGGSGD | binds
52 | VRRETVSD | no binding
53 | VRRGSASD | binds
54 | VRRAADSD | no binding
55 | SAGEGDVF | no binding
56 | FKGRGAAV | binds
57 | DRGRGSAD | binds
58 | VKEGGSAD | no binding
59 | VKAGASAD | no binding
60 | VKGRGSAD | binds
61 | DEGGTSAD | no binding
62 | FTGRAAAV | no binding
63 | FKGRGFVV | no binding
64 | FRGRASAD | binds
65 | DTGTSAAF | no binding
66 | STGEADAS | no binding
67 | YAEESDWV | no binding
68 | ATGGAAGD | no binding
69 | VGGTSDGA | no binding
70 | VKTKGVVD | no binding
71 | FKGRGSAD | binds
72 | FAGRGSAD | binds

Row | Variant | antigen binding call
73 | FTGRGSAD | no binding
74 | VKGRGVVD | binds
75 | FKGRGAAD | binds
76 | VAGRGVGD | no binding
77 | FAGRGSSD | no binding
78 | VAGGDDAV | no binding
79 | FAEGAAGD | no binding
80 | VGGTSSLD | no binding
81 | DKRKGVSD chain 1 S88F | no binding
82 | ATGRADGV | no binding
83 | FRGRGSAD | binds
84 | AAGRSDLV chain 1 R67H | no binding
85 | FAGRSDWV chain 1 R67H | no binding
86 | YRTRDSVA | binds
87 | FRTRDVGF | no binding
88 | SRTRDAGD | binds
89 | FRTRDAGD | binds
90 | SETTDAGD | no binding
91 | SEGGDAGD | no binding
92 | YRTRDSLD | binds
93 | YTTRDDSD | no binding
94 | STEASYLS | no binding
95 | VGRATVGS | no binding
96 | FTRRSSLF chain 1 V111I | no binding

Row | Variant | antigen binding call
97 | YRTRDSVD | binds
98 | FRTRDSLD | binds
99 | FRTRDALD | binds
100 | FTTRDDSD | no binding
101 | FRGRDFLD | no binding
102 | SARKGDVA | no binding
103 | VTGTGDVY | no binding
104 | STGGDDGF | no binding
105 | YAGGDDAV | no binding
106 | DTKAADGV | no binding
107 | YRAGAASD | binds
108 | YRGKDASD | binds
109 | YRAGSASD | binds
110 | YREGDASD | no binding
111 | DRAGDASD | no binding
112 | AARADDAA | no binding
113 | SEARSDAA | no binding
114 | YAGEGFGV | no binding
115 | VRERGASD | binds
116 | VKAGGSLY | binds
117 | VKAGGDVY | no binding
118 | VTERGSLD | no binding
119 | VKKTGDLY | no binding
120 | VRERGSWD | binds

Row | Variant | antigen binding call
121 | VRERGAWD | binds
122 | VGGTSSSA | no binding
123 | AGGTSYSV | no binding
124 | SARADSGV | no binding
125 | VTGGDYAV | no binding
126 | DEGTGAVA | no binding
127 | VRKGGSVY | no binding
128 | VRERGSLY | binds
129 | SEARSSSD | no binding
130 | YRARGSWD | binds
131 | YRARSSWD | binds
132 | YRRGGSWD | binds
133 | YRARSSSD | binds
134 | VAREDDLS | no binding
135 | VEGGGDGA | no binding
136 | ATGRADVY | no binding
137 | VEEASSWA | no binding
138 | SGGGNDLA chain 1 R87K | no binding
139 | YAAGSSWD | no binding
140 | YRRGASWD | binds
141 | YRAGDSWD | binds
142 | DRAGDSWD | no binding
143 | YRAGSSWD | binds
144 | YRRGDAWD | binds

Row | Variant | antigen binding call
145 | DRAGDSWA | no binding
146 | DETKGDWD | no binding
147 | YRARGAWD | binds
148 | YRAGGSWF | binds
149 | YRRGDSWD | binds
150 | YEGAASWF | no binding
151 | YRAKGSWD | binds
152 | VTGTGDWV | no binding
153 | VEEEGSVV | no binding
154 | DAKEGDAV | no binding
155 | DTGGGAWD | no binding
156 | YRRGDSAD | binds
157 | YKARGSWD | binds
158 | FREGASWD | no binding
159 | FRAGSSWD | binds
160 | VEAGSDGV | no binding
161 | VEKEGDGV | no binding
162 | DTTGSASF | no binding
163 | YRAGGVGD | binds
164 | YRAGGYGD | binds
165 | YRKENYGD | no binding
166 | VKGRGSAY | binds
167 | YKGRGSAY | binds
168 | VAGTGDVF | no binding

Row | Variant | antigen binding call
169 | YRGRSAGV | binds
170 | YRGRTAAV | binds
171 | YRERTAAV | no binding
172 | FKGRGFGV | no binding
173 | YTGKSVAV | no binding
174 | FRGRGFGV | binds
175 | YRGKSAAV | binds
176 | DTREGAVV | no binding
177 | VAGGDYLV | no binding
178 | DKGGGDVA | no binding
179 | AGEGNSWA | no binding
180 | VAGTGDGA | no binding
181 | YRGRTAGV | binds
182 | YRGRSFGV | binds
183 | DRGRDFGV | no binding
184 | YRGRGFGV | binds
185 | YRRRTAAV | binds
186 | YAGRTAGV | no binding
187 | VRGRDFGV | no binding
188 | YRGRSFAV | no binding
189 | SEARNDGA | no binding
190 | DAGGDAGD | no binding
191 | VTRGADAA | no binding
192 | AARADDSV | no binding

Row | Variant | antigen binding call
193 | YRTRGSGY | binds
194 | YRTRGSLY | binds
195 | YATEDDWV | no binding
196 | VETGNAVY | no binding
197 | SEARSDLY | no binding
198 | FAEGSYAF | no binding
199 | VGAEDDVA | no binding
200 | SGETGDSV | no binding
201 | FRGRSSAA | binds
202 | FRGRGSAA | binds
203 | VTGRGDVA | no binding
204 | DREEGAGV | no binding
205 | YREGGSGV | binds
206 | DKEGGSGV | no binding
207 | YREGGAGV | binds
208 | VEKEGDWY | no binding
209 | SAREGDLA | no binding
210 | VTAGDSAD | no binding
211 | VRAKGSAD | binds
212 | VEEEGSAD | no binding
213 | VAGTGSAD | no binding
214 | VRAGGSAD | binds
